Source: PubChem BioAssay AID1347056 (Sanford-Burnham Center for Chemical Genomics, 2019)
In all, about 360,000 compounds went through this assay and about 3,600 (1%) were called active. This is one part of a sample in which actives are shown more often than they occur.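 The calls were made as follows: active = compounds whose plate-normalised and pattern-corrected inhibition of the luciferase reporter signal at the single screening dose is 50% or more; inactive = the rest.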

Test: TROY pathway blockers in reporter cells – Q293 LMP1-TROYcd cells, NF-kB luciferase, uHTS, primary screen (AID 1347056)
Conditions: 4 h, at 10 µM, hits give high values
With `C/C(CC(=O)N1CCN(C=O)CC1)=N\NC(=O)c1ccc(Br)cc1` the inhibition was -8.44% (inactive).
For `O=C(/C=C/Sc1ncn[nH]1)c1ccc(Cl)cc1`, the inhibition was 66% (active).
For `Cc1nc2ccccc2c(=O)n1NC(=O)c1ccc(Cl)c([N+](=O)[O-])c1`, the inhibition was 73.3% (active).
In the case of `CC(=O)Nc1cncc(-c2ccccc2CO)n1`, the inhibition is reported as -15.3% (inactive).
With `COc1ccccc1C(=O)NC(=S)NC12CC3CC(CC(C3)C1)C2` the inhibition was 14.8% (inactive).
In the case of `O=C(Nn1c(SCc2ccc([N+](=O)[O-])cc2)nc2ccccc2c1=O)c1ccc(F)cc1`, the inhibition is reported as 36.3% (inactive).
For `C/C(CC(=O)Nc1ccc(C)cc1C)=N\NC(=O)C(C)C`, the inhibition was 7.58% (inactive).
With `COc1ccc(C(=O)OCC(=O)Nc2cccc(C(C)=O)c2)cc1OC` the inhibition was 10.5% (inactive).
For `Nc1nc(SCC(=O)Nc2cc(C(F)(F)F)ccc2Cl)[nH]c(=O)c1NC(=O)c1ccco1`, the inhibition was -8.07% (inactive).
In the case of `COCCN(C(=O)CCC(=O)Nc1ccccn1)C(C(=O)NCCC(C)C)c1ccc(OC)cc1` (stereo not given), the inhibition is reported as 5.49% (inactive).
With `CC(=O)C1=C(O)C(=O)N(c2ccc(Br)cc2)C1c1ccc([N+](=O)[O-])cc1` (stereo not given) the inhibition was -18.5% (inactive).
With `O=C1COc2ccc(C(=O)CSc3ccc(Br)cc3)cc2N1` the inhibition was 6.67% (inactive).
With `Cc1cccc(N2CCN(C(c3ccccc3)c3nnnn3CC3CCCO3)CC2)c1C` (stereo not given) the inhibition was -7.74% (inactive).
In the case of `C[C@H](CO)N1C[C@H](C)[C@H](CN(C)C(=O)Nc2ccc3c(c2)OCO3)Oc2ncc(Br)cc2C1=O`, the inhibition is reported as 6.4% (inactive).
For `COc1ccc(CNC(=O)CN(c2ccc(OC)c(Cl)c2)S(=O)(=O)c2ccc(C)cc2)cc1`, the inhibition was -0.8% (inactive).
With `CC1(c2ccccc2)NC(=O)N(CC(=O)Nc2cc(Cl)ccc2N2CCOCC2)C1=O` (stereo not given) the inhibition was -24.9% (inactive).
For `c1ccc(COc2nsnc2N2CCOCC2)cc1`, the inhibition was 11% (inactive).
With `CC(C)CCN1C(=O)c2ccc(C(=O)Nc3cccc(S(N)(=O)=O)c3)cc2C1=O` the inhibition was 63.2% (active).
With `COCCNC(=O)CN1C(=O)CSc2ncccc21` the inhibition was -20.5% (inactive).
In the case of `Cc1cc(OCc2ccc(C(=O)Nc3ccc(C(=O)O)cc3)o2)ccc1Cl`, the inhibition is reported as -33.7% (inactive).
With `CC(Oc1ccccc1)C(=O)Nc1oc(-c2ccco2)c(-c2ccco2)c1C#N` (stereo not given) the inhibition was 14.3% (inactive).
For `Oc1c(Cl)cc(Cl)c(Cl)c1Cc1c(O)c(Cl)cc(Cl)c1Cl`, the inhibition was 80.3% (active).
For `COc1ccc(/C=C/c2noc(-c3ccccc3OC(C)=O)n2)cc1`, the inhibition was 48.6% (inactive).
In the case of `CC(=O)c1ccc(N2CCN(S(=O)(=O)c3ccc4c(c3)CC(=O)N4C)CC2)cc1`, the inhibition is reported as -27.6% (inactive).
For `CN1OC[C@@H]2CN(S(=O)(=O)c3cccc(C(F)(F)F)c3)[C@H](c3ccc(-c4cc5ccccc5o4)cc3)C[C@@H]21`, the inhibition was 64.2% (active).
With `CN1C(=O)CC(c2ccccc2)C1=O` (stereo not given) the inhibition was 0.86% (inactive).
In the case of `c1ccc(CNc2ncnc3[nH]ncc23)cc1`, the inhibition is reported as 12.9% (inactive).
In the case of `COc1ccc(CCC(=O)OCC(=O)Nc2ccc(C)c(S(=O)(=O)N(C)C)c2)cc1`, the inhibition is reported as 12.9% (inactive).
With `CN(CCO)c1ccc(/C=N/Nc2nncc3ccccc23)cc1` the inhibition was -22.8% (inactive).
For `Cc1c(NC(=O)CCC2CCCCC2)cc(C(=O)N2CCOCC2)cc1[N+](=O)[O-]`, the inhibition was 12.1% (inactive).
With `COc1cc2cc(C(=O)N/N=C/c3cccc(OC)c3OC)[nH]c2cc1OC` the inhibition was 69.2% (active).
In the case of `CN(CCc1ccccn1)C(=O)c1ccc(OC2CCN(Cc3ccccn3)CC2)cc1`, the inhibition is reported as 50.2% (active).
In the case of `CCc1c(O)cc2n(c1=O)-c1ccccc1C2(C)C`, the inhibition is reported as 4.14% (inactive).
With `Cc1ccc(N/C=C/C(=O)c2ccccc2)cc1C` the inhibition was 56.6% (active).
In the case of `COc1ccc(CCN2C(=O)c3[nH]nc(-c4ccccc4O)c3C2c2ccc(C)cc2)cc1OC` (stereo not given), the inhibition is reported as 22.8% (inactive).
With `COc1cccc(NC(=O)C(Sc2nc3ccccc3c(=O)n2CC(C)C)c2ccccc2)c1` (stereo not given) the inhibition was -17.8% (inactive).
With `CCOC(=O)CCCNC(=O)CN1C(=O)NC(CCc2ccccc2)C1=O` (stereo not given) the inhibition was -5.07% (inactive).
With `C=CC[n+]1c(-c2ccc(C)cc2)csc1NNC(=O)Nc1ccccc1` the inhibition was 25.5% (inactive).
In the case of `COCCN(Cc1cc2cc3c(cc2nc1Cl)OCO3)C(=O)c1cccc(C)c1`, the inhibition is reported as 19.8% (inactive).
For `O=C(C1CCC(=O)N(C2CC2)C1)N1CCN(c2ccc(Cl)cc2)CC1` (stereo not given), the inhibition was -7.66% (inactive).
In the case of `O=C(CNC(=O)C(c1ccccc1)c1ccccc1)N/N=C\c1ccc2c(c1)OCO2`, the inhibition is reported as -30.7% (inactive).
In the case of `Cc1cc(C)c(NC(=O)CN2CCOCCOCCOCCOCC2)c(C)c1`, the inhibition is reported as 3.84% (inactive).
In the case of `O=C(O)c1ccc2c(=O)n3c(nc2c1)/C(=C/c1ccc(Cl)c([N+](=O)[O-])c1)CC3`, the inhibition is reported as -0.87% (inactive).
In the case of `CC1=NN(C(=O)CCCc2ccccc2)C(O)(C(F)(F)F)C1` (stereo not given), the inhibition is reported as 6.41% (inactive).
For `O=C(/C=C/NCc1ccc(F)cc1)c1ccccc1`, the inhibition was -45.6% (inactive).
In the case of `CC(C)CCC(C)NC(=O)c1ccc2nccnc2c1` (stereo not given), the inhibition is reported as -39.8% (inactive).
With `CC(C)CNc1ncnc2c1cnn2Cc1ccc(Cl)cc1` the inhibition was -3.29% (inactive).
In the case of `O=C(NCc1nnc(SCC(=O)N2CCC(Cc3ccccc3)CC2)o1)c1ccco1`, the inhibition is reported as 3.48% (inactive).
In the case of `C=CCSc1nc2c(c(=O)[nH]1)C(C(C)C)C(C#N)=C(N)O2` (stereo not given), the inhibition is reported as 9.46% (inactive).
For `CN(C)CCNC(=O)c1ccc(Cl)c2cc3ccccc3nc12`, the inhibition was 51.8% (active).
In the case of `NC1=CC(=O)C(=O)c2cccnc21`, the inhibition is reported as -15.9% (inactive).
In the case of `C/C(=N\NC(=O)c1ccc(NS(=O)(=O)c2cccs2)cc1)c1ccc2ccccc2c1`, the inhibition is reported as -29.3% (inactive).
With `CC(=O)c1ccc(NC(=O)C(C)OC(=O)c2ccc(NS(=O)(=O)c3ccc4[nH]c(=O)[nH]c4c3)cc2)cc1` (stereo not given) the inhibition was -12.5% (inactive).
In the case of `C#CCNC(=O)[C@H](Cc1ccc(C(=O)c2ccccc2)cc1)NC(=O)OC(C)(C)C`, the inhibition is reported as 5.88% (inactive).
With `O=C(Oc1ccc(-c2nc(-c3ccccn3)no2)cc1)c1ccccc1` the inhibition was 60% (active).
In the case of `CC(CNc1ccc([N+](=O)[O-])c2cccnc12)Nc1c([N+](=O)[O-])cc(C(F)(F)F)cc1[N+](=O)[O-]` (stereo not given), the inhibition is reported as 9.66% (inactive).
For `CC(=O)Nc1c2c(nn1-c1cccc(C)c1)CSC2`, the inhibition was -5.25% (inactive).
For `Cc1ccc(CSc2nc(-c3ccccc3)c(C#N)c(=O)[nH]2)cc1`, the inhibition was 54% (active).
For `CC(C)(C)c1ccc(Oc2ccc(N)cc2)cc1`, the inhibition was 86.2% (active).
With `COc1ccc(-c2c(C)cc3oc(=O)cc(-c4ccccc4)c3c2C)cc1C=O` the inhibition was 50.3% (active).
